Holding throughout (experiment): DAPPL (digital affinity profiling via proximity ligation, sequencing); 10 mM Tris-HCl pH 7.5, 50 mM NaCl, 1 mM DTT, 4% glycerol, room temperature, 30 min; GST-TFs on glutathione beads, 16-mer random dsDNA library, 0.1% formaldehyde crosslink after washing; high values mean tight binding
Common to all, as to conditions: protein: recombinant; tags: N-terminal GST; dsDNA, one strand shown

One experiment has as its target T1, FLI1 (Homo sapiens, UniProt Q01543 1-452).
T1 sequence: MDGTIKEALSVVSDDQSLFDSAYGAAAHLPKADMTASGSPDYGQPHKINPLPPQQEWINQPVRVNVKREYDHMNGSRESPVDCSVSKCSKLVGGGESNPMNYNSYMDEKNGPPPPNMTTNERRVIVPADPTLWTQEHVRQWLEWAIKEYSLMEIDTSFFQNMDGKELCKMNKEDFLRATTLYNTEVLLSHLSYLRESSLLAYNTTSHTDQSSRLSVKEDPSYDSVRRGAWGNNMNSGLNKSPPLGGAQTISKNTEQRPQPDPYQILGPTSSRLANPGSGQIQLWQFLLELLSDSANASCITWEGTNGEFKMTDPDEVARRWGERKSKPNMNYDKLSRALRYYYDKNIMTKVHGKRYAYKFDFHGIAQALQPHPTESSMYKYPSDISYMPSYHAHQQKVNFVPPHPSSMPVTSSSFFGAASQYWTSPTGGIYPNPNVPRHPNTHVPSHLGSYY
The essentials: (§1)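 After expression in yeast as GST fusions, human transcription factors were bound to glutathione beads, DNA-barcoded and mixed with a tag-only sample. The pools were incubated with 200 nmole of a 16-mer random double-stranded DNA library in Tris/NaCl/DTT/glycerol buffer (30 min, room temperature), washed and crosslinked with 0.1% formaldehyde. Proximity ligation with BsaI/T4 ligase ran for 1 h at 37 °C, before PCR amplification and sequencing on an Illumina NextSeq500. Binding signal is a hexamer's read frequency for a factor divided by its frequency for the tag-only sample.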

For the next experiment, the target named is T2, ELK1 (Homo sapiens, UniProt P19419 1-428).
T2 sequence: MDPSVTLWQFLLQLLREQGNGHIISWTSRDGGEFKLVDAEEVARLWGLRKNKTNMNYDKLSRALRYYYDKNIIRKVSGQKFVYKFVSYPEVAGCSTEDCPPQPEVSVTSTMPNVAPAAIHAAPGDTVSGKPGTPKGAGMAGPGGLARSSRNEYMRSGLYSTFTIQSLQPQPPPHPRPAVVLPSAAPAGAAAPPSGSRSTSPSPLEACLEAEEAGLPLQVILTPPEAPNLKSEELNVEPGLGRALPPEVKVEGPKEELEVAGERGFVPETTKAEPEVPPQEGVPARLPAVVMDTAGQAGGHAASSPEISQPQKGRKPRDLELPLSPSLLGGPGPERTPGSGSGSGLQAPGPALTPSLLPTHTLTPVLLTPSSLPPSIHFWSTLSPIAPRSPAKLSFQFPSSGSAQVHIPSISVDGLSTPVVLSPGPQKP
The gist of the method: as §1

A further experiment addresses T3, ERG (Homo sapiens, UniProt P11308 1-479).
T3 sequence: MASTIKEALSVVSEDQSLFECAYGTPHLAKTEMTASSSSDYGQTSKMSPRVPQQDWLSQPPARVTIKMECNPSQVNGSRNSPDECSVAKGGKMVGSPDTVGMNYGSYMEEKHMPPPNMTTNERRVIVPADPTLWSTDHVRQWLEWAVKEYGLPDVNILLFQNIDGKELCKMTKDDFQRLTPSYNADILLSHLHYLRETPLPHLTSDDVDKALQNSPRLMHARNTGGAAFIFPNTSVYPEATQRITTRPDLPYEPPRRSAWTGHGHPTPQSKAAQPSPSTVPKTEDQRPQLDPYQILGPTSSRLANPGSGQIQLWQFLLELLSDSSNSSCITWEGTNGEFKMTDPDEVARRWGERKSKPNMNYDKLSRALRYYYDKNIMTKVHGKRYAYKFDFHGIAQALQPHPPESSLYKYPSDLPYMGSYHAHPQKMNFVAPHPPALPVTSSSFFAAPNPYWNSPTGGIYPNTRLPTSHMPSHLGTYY
The essentials:
as §1

Another experiment has as its target ELF1 (Homo sapiens, UniProt P32519 1-619). The essentials:
as §1

Another experiment addresses T4, EHF (Homo sapiens, UniProt Q9NZC4 1-300).
T4 sequence: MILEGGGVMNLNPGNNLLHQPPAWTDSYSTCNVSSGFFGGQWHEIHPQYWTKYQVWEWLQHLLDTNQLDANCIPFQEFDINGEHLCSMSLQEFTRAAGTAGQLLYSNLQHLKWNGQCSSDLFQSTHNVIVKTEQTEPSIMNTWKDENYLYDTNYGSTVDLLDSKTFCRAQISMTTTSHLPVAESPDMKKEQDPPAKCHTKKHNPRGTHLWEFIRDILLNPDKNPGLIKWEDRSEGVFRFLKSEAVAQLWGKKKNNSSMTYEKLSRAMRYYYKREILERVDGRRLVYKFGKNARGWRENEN
The gist of the method:
as §1

Another experiment addresses SPIB (Homo sapiens, UniProt Q01892 1-262). The essentials:
as §1

The target in a further experiment is T5, ELK3 (Homo sapiens, UniProt P41970 1-407).
T5 sequence: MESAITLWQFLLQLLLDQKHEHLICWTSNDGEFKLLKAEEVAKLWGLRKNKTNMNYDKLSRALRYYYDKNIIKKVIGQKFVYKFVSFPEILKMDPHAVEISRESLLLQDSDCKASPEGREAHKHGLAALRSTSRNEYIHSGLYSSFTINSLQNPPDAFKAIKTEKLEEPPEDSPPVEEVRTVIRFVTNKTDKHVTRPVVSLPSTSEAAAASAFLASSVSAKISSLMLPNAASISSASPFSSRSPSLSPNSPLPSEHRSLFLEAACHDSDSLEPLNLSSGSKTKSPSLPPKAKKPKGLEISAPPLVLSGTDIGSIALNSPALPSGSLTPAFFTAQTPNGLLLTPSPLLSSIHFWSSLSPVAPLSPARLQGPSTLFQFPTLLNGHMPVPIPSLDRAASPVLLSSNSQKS
The gist of the method:
as §1

Another experiment addresses T6, FEV (Homo sapiens, UniProt Q99581 1-238).
T6 sequence: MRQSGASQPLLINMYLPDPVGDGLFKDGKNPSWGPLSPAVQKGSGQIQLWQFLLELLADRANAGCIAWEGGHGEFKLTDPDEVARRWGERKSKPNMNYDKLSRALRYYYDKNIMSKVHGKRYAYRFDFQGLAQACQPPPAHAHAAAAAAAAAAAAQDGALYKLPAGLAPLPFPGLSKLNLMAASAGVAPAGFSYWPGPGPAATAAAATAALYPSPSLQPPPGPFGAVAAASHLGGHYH
The essentials: as §1

Another experiment has as its target ETV5 (Homo sapiens, UniProt P41161 1-510). The gist of the method: as §1
In another experiment the target is T7, SPIC (Homo sapiens, UniProt Q8N5J4 1-248).
T7 sequence: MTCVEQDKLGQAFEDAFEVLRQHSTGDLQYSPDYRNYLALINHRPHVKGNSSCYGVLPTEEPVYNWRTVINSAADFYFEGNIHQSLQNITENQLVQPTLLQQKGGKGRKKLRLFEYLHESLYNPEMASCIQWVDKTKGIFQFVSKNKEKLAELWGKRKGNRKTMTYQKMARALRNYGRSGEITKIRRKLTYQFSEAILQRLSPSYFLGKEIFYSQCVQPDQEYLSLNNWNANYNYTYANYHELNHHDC
The gist of the method: as §1

For the next experiment, the target named is ELF4 (Homo sapiens, UniProt Q99607 1-663). The essentials:
as §1

The next experiment concerns the target ETV1 (Homo sapiens, UniProt P50549 1-477). The gist of the method: as §1
Another experiment addresses T8, ERF (Homo sapiens, UniProt P50548 1-548).
T8 sequence: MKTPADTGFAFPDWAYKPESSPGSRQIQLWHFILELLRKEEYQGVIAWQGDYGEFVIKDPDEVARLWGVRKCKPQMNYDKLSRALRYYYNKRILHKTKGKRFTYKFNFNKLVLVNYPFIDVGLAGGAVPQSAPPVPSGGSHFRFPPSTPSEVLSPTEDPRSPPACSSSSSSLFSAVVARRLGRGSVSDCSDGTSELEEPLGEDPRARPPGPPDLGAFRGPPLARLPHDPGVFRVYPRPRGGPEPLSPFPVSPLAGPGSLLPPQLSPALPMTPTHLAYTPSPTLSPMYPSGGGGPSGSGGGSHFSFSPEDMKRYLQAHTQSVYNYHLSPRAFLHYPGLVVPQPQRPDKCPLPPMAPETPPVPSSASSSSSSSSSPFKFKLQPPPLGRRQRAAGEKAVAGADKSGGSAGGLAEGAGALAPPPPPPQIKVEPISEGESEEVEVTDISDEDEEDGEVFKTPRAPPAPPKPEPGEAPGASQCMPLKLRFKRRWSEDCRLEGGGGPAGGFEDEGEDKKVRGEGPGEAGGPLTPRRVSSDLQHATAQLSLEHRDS
The gist of the method: as §1

Another experiment has as its target T9, ETV3L (Homo sapiens, UniProt Q6ZN32 1-361).
T9 sequence: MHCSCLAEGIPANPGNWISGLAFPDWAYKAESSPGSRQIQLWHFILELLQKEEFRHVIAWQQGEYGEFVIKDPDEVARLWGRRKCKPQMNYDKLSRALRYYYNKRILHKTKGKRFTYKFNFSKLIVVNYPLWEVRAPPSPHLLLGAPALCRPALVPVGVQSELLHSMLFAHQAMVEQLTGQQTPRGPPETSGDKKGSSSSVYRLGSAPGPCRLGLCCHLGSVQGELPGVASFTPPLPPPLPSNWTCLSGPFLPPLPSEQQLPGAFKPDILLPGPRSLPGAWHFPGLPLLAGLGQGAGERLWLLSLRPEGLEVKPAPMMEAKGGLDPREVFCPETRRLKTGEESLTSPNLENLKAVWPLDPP
The essentials:
as §1

The next experiment has as its target T10, ETS2 (Homo sapiens, UniProt P15036 1-469).
T10 sequence: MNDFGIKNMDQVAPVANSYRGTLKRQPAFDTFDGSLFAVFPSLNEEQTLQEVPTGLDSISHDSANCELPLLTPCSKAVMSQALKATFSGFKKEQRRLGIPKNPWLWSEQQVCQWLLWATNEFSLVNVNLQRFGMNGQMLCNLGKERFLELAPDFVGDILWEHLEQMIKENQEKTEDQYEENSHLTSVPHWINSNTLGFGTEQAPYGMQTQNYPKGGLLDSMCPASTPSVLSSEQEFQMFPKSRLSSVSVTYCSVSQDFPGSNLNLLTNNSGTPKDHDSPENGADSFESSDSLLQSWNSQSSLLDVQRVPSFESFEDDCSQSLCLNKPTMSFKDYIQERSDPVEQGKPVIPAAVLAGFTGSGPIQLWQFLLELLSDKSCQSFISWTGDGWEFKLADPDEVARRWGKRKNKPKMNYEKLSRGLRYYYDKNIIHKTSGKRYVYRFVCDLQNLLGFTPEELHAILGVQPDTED
The gist of the method: as §1

The target of the next experiment is T11, ELF5 (Homo sapiens, UniProt Q9UKW6-2 1-255).
T11 sequence: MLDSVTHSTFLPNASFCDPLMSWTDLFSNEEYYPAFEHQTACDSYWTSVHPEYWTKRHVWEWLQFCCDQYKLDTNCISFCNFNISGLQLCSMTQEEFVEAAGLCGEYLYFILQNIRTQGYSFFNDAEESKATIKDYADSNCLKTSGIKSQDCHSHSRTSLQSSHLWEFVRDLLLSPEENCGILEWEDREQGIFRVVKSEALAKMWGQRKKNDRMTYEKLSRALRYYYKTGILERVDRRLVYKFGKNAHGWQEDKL
The essentials: as §1

Another experiment deals with T12, ETV3 (Homo sapiens, UniProt P41162-2 1-143).
T12 sequence: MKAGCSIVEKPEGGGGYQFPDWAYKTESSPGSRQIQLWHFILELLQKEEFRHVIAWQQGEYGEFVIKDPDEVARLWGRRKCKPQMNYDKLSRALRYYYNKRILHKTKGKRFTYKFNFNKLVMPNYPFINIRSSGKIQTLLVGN
The essentials:
as §1

The target in the next experiment is ETV6 (Homo sapiens, UniProt P41212 1-452). The essentials:
as §1

Here are results for 1 sequence from PMC7862700, “An all-to-all approach to the identification of sequence-specific readers for epigenetic DNA modifications on cytosine”.

Chain of ETV5 (P41161 whole entry): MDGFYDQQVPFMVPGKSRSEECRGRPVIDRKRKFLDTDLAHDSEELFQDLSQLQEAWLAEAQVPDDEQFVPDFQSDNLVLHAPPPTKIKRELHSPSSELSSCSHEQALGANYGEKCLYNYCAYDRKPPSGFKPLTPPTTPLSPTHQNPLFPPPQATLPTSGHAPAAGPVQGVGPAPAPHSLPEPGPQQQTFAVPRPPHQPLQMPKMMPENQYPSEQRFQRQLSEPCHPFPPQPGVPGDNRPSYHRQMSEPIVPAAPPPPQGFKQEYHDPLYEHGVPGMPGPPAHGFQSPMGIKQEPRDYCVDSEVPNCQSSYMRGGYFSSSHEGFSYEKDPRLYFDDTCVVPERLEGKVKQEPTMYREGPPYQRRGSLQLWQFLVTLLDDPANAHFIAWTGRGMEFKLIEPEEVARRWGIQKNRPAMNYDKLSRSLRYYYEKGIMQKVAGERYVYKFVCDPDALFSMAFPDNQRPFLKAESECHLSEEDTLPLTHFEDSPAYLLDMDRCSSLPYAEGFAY
Chain of SPIB (Q01892 whole entry): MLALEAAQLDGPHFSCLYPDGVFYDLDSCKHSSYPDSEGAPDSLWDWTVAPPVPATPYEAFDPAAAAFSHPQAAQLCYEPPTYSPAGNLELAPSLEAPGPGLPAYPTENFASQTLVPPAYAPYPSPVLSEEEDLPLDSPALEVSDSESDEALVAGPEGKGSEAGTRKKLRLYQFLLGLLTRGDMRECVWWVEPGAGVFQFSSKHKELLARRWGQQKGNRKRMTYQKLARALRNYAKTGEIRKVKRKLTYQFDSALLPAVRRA
Chain of ETV6 (P41212 whole entry): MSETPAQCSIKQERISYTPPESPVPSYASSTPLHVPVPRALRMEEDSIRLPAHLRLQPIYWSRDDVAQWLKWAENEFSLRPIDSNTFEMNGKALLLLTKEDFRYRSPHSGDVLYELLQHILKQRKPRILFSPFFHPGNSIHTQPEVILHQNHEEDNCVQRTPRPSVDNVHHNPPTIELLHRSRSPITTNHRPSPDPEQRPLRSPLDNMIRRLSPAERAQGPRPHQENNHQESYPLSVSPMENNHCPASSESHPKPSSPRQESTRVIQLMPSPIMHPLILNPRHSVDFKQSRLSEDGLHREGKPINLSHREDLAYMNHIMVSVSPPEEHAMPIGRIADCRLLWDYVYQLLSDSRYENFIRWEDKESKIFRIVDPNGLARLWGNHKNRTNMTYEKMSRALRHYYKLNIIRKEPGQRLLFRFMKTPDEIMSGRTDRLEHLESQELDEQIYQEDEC
Chain of ELF1 (P32519 whole entry): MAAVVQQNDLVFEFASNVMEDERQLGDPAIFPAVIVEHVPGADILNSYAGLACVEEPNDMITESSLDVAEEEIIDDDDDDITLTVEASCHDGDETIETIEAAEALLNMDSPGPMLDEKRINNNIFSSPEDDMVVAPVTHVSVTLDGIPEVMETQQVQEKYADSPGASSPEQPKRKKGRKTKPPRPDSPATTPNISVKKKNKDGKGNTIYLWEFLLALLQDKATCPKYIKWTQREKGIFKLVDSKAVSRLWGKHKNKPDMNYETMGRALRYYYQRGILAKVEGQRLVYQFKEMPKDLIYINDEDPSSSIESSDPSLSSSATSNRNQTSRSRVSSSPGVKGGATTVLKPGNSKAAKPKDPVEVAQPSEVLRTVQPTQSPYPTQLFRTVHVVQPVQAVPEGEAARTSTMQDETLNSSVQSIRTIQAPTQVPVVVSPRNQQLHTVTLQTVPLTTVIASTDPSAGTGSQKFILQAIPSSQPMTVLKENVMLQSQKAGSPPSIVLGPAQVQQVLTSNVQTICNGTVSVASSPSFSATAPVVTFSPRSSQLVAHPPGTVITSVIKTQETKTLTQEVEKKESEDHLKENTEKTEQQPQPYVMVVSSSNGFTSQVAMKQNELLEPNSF
Chain of ELF4 (Q99607 whole entry): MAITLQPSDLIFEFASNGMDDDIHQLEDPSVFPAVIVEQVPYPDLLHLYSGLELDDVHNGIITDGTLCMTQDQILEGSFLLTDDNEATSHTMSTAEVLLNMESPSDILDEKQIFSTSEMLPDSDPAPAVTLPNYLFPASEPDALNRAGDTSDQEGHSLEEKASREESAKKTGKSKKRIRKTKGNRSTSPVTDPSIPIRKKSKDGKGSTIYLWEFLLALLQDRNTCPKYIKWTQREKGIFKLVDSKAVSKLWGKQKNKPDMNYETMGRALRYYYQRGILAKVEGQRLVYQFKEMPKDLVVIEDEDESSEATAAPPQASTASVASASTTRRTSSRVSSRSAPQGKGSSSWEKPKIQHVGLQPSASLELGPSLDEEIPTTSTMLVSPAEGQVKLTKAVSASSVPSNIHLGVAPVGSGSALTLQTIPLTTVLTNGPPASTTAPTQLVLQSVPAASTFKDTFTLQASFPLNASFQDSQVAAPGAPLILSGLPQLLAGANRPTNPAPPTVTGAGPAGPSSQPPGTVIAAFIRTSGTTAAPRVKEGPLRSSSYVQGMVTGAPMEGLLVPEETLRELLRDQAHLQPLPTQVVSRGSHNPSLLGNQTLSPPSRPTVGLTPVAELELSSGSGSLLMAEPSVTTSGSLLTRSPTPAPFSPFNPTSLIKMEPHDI
Chain of ETV1 (P50549 whole entry): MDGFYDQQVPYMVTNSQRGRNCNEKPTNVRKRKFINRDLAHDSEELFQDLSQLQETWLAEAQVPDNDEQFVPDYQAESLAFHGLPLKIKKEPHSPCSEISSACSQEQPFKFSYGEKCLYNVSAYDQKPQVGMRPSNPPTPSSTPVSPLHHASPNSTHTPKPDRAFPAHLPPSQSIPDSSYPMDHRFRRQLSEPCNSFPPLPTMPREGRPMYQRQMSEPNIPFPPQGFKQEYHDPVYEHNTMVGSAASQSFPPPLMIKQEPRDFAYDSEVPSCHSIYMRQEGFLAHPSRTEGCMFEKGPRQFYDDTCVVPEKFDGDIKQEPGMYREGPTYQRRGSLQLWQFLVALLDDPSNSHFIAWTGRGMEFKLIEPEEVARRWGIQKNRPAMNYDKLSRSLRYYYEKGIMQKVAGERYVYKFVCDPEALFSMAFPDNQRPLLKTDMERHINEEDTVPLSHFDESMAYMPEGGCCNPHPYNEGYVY

With TAACCG, the binding signal with FLI1 is 1.06 fold enrichment (6-mer frequency, TF over GST control); in the experiment with ELK1, 1.05 fold enrichment (6-mer frequency, TF over GST control); with ERG, 1.06 fold enrichment (6-mer frequency, TF over GST control); with ELF1 it was 1.1 fold enrichment (6-mer frequency, TF over GST control); with EHF, 1.06 fold enrichment (6-mer frequency, TF over GST control); with SPIB it was 1.18 fold enrichment (6-mer frequency, TF over GST control). Besides, the binding signal in the experiment with ELK3 is 1.13 fold enrichment (6-mer frequency, TF over GST control); with FEV, 1.25 fold enrichment (6-mer frequency, TF over GST control); with ETV5, 1.07 fold enrichment (6-mer frequency, TF over GST control); with SPIC it was 1.08 fold enrichment (6-mer frequency, TF over GST control); with ELF4, 1.06 fold enrichment (6-mer frequency, TF over GST control); with ETV1, 1.09 fold enrichment (6-mer frequency, TF over GST control). Besides, the binding signal was 1.12 fold enrichment (6-mer frequency, TF over GST control) in the experiment with ERF; 1.08 fold enrichment (6-mer frequency, TF over GST control) in the experiment with ETV3L; 1.07 fold enrichment (6-mer frequency, TF over GST control) with ETS2; 1.05 fold enrichment (6-mer frequency, TF over GST control) in the experiment with ELF5; 1.09 fold enrichment (6-mer frequency, TF over GST control) with ETV3; 1.08 fold enrichment (6-mer frequency, TF over GST control) in the experiment with ETV6.
